The source of these data is PubChem BioAssay.

The structures appear in SMILES notation. Activity calls are given as the source filed them. Unless noted, no rule for the calls is given here.

Assay [1] can be described thus: compound effects on lung adenocarcinoma cell viability – A549, calcein-AM fluorescence, 48 h, basal, profiling panel (AID 1162). Also: test concentration not given here. The following applies: higher = more signal.
Assay [2] can be described thus: compound effects on differentiated 3T3-L1 adipocyte viability – cell-based, 3T3-L1 adipocytes, calcein-AM fluorescence, 48 h, basal, profiling panel (AID 1163). Also: test concentration not given here. The settings on record: 3T3-L1 adipocytes viability, higher = more signal.
A short description of assay [3]: compound effects on hepatocellular carcinoma cell viability – HepG2, calcein-AM fluorescence, 48 h, basal, profiling panel (AID 1164). Also: test concentration not given here. The settings on record: higher = more signal.
Assay [4] can be described thus: compound effects on multiple myeloma cell viability – MM1S, calcein-AM fluorescence, 48 h, basal, profiling panel (AID 1165).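 Also: viability of MM1S multiple myeloma cells under basal unstimulated conditions; test concentration not given here.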 The settings on record: higher = more signal.
The nature of assay [5]: calcein-AM signal in unstimulated myeloma cells – cell-based, calcein-AM fluorescence, 48 h, PK04 Diversity Set, profiling panel (AID 1166).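 Also: cells grown under basal conditions without added stimulus; test concentration not given here.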 The settings on record: RPMI8226 myeloma viability, higher = more signal.
Assay [6] in a line: JC-1 mitochondrial signal, unstimulated HepG2 cells – cell-based, JC-1 fluorescence, 24 h, 100 nL compound, profiling panel (AID 1167). Also: test concentration not given here. The settings on record: HepG2 mitochondrial potential, higher = more signal.
A short description of assay [7]: JC-1 mitochondrial signal, unstimulated adipocytes – cell-based, JC-1 fluorescence, 3T3-L1 adipocytes, 24 h, 100 nL compound, profiling panel (AID 1168). Also: test concentration not given here. The settings on record: JC-1 mitochondrial fluorescence, higher = more signal, called active from +8 up or from −8 down.
The nature of assay [8]: JC-1 mitochondrial signal, unstimulated myeloma cells – cell-based, JC-1 fluorescence, RPMI8226, 24 h, 100 nL compound, profiling panel (AID 1169). Also: test concentration not given here. The following applies: JC-1 mitochondrial potential fluorescence, higher = more signal.
Assay [9] can be described thus: JC-1 mitochondrial signal, unstimulated MM1S myeloma – cell-based, JC-1 fluorescence, 24 h, 100 nL compound, profiling panel (AID 1170). Also: test concentration not given here. The settings on record: MM1S mitochondrial potential, higher = more signal.
Assay [10] can be described thus: resazurin metabolic signal in A549 cells – cell-based, resazurin fluorescence, 24 h, PK04 Diversity Set, profiling panel (AID 1171). Also: test concentration not given here. The following applies: A549 viability, higher = more signal, called active from +8 up or from −8 down.
Assay [11] can be described thus: resazurin metabolic signal in HepG2 cells – cell-based, resazurin fluorescence, 24 h, PK04 Diversity Set, profiling panel (AID 1172). Also: test concentration not given here. The following applies: HepG2 viability, higher = more signal.
Assay [12] in a line: budding yeast growth changes without added modifier – OD600, strain BY4716, 24 h, basal condition, primary screen (AID 1173). The following applies: S. cerevisiae BY4716 growth, OD600, 24 h; higher = more signal, called active from +8 up or from −8 down.
A short description of assay [13]: viability profiling in MM1S myeloma cells – cell-based, resazurin fluorescence, basal, 24 h, PK04 Diversity Set, profiling panel (AID 1174). Also: test concentration not given here. The following applies: higher = more signal, called active from +8 up or from −8 down. For orientation: Resazurin is reduced to fluorescent resorufin, in cell work by metabolically active cells.
Assay [14] deals with Dihydroorotate dehydrogenase (quinone), mitochondrial (Plasmodium falciparum (isolate 3D7)) (UniProt Q08210). Description: inhibition of P. falciparum DHODH – biochemical, C-terminal His tag, absorbance 600 nm, primary screen (AID 1175).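 Also: recombinant parasite enzyme with a five histidine tag at its C terminus; test concentration not given here.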 The settings on record: PfDHODH enzyme, DCIP absorbance 600 nm; higher = more signal, called active from +8 up or from −8 down.
Sequence of Dihydroorotate dehydrogenase (quinone), mitochondrial (Plasmodium falciparum (isolate 3D7)) (Q08210 whole entry, looked up): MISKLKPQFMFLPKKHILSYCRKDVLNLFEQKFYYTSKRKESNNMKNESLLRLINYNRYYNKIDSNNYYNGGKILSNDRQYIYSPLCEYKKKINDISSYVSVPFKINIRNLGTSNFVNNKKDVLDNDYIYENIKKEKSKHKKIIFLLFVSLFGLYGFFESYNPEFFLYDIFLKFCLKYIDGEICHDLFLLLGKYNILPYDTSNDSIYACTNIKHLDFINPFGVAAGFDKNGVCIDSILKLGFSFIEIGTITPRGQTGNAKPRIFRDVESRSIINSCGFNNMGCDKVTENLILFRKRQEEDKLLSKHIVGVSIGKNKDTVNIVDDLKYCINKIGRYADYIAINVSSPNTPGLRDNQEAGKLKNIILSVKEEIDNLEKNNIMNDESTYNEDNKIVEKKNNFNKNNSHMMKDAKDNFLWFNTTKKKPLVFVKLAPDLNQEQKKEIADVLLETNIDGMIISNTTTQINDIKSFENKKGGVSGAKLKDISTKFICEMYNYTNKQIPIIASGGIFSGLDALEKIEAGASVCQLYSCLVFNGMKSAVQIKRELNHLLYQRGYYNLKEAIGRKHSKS
A short description of assay [15]: inhibition of PAO1 biofilm formation – strain PAO1, LB-PBS medium, absorbance 600 nm, primary screen (AID 1176). Also: test concentration not given here. The settings on record: P. aeruginosa PAO1 growth/biofilm, A600, 12 h; higher = more signal.
Assay [16] in a line: growth modulation of vineyard yeast isolate – strain RM11-1a, OD600, basal, 24 h, primary screen (AID 1177).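 Also: cultures grown under basal conditions with no added stressor; test concentration not given here.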 The following applies: S. cerevisiae RM11-1a growth, OD600, 24 h; higher = more signal, called active from +8 up or from −8 down.
A short description of assay [17]: growth of efflux-deficient E. coli DRC39 – strain DRC39, OD650, 24 h, E. coli filamentation inducers, primary screen (AID 1178).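 Also: growth measured as culture turbidity by optical density at 650 nm; test concentration not given here.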 The settings on record: E. coli DRC39 acrAB, higher = more signal, called active from +8 up or from −8 down.
The nature of assay [18]: growth of efflux-deficient E. coli DRC39 – strain DRC39, OD650, 48 h, E. coli filamentation inducers, primary screen (AID 1179).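 Also: screen aims at cell division blockers that make cells filament.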 The following applies: E. coli DRC39 delta-acrAB growth, higher = more signal, called active from +8 up or from −8 down.
Assay [19] in a line: viability profiling in RPMI8226 myeloma cells – cell-based, resazurin fluorescence, basal, 24 h, PK04 Diversity Set, profiling panel (AID 1180).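 Also: RPMI8826 multiple myeloma cell line at 5000 cells per well; test concentration not given here.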 The settings on record: higher = more signal.
The target of assay [20] is E3 ubiquitin-protein ligase XIAP (Homo sapiens) (UniProt P98170). Description: small molecules binding XIAP protein – biophysical, small-molecule microarray, fluorescence 635 nm, primary screen (AID 1181).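 Also: score merges 667 nm emission and signal to noise over triplicate slides.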 The settings on record: higher = more signal.
Sequence of E3 ubiquitin-protein ligase XIAP (Homo sapiens) (P98170 whole entry, looked up): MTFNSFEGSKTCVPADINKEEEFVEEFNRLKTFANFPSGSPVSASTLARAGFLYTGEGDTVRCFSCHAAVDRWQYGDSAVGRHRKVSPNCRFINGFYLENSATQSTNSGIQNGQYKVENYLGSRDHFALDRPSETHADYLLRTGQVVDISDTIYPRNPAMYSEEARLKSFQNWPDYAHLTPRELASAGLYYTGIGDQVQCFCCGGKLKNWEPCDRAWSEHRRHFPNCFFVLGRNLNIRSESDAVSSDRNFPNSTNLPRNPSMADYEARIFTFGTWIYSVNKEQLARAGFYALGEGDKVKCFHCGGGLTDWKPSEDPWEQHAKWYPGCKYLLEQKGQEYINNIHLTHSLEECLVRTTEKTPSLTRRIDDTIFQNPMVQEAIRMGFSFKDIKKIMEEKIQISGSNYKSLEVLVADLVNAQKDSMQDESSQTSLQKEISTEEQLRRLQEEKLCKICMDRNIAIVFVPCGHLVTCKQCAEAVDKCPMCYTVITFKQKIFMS

Regarding `CCCC[C@@H](O)C1=C(COC)Cn2c(=O)n(-c3ccccc3)c(=O)n2[C@H]1CO`, the z-score was 0.281 in assay [1]; 0.122 in [2]; 0.166 in assay [3]; 0.103 in [4]; 0.337 in [5]; 0.376 in assay [6]. Also, the z-score in assay [7] was -0.301 (inactive); in assay [8], -0.197; in assay [9], 0.794; in assay [10], -0.783 (inactive); in assay [11], -0.603; in assay [12] it was -1.86 (inactive). Further, the z-score in assay [13] is -0.0278 (inactive); in assay [15], -0.131 (inactive); in assay [16], -2.03 (inactive); in assay [17], 1.15 (inactive); in assay [18], 1.06 (inactive); in assay [19], -0.0456. In addition, the composite z-score in assay [14] was -1.45 (inactive); in assay [20], -0.189.

Take `COc1ccccc1CN1C(=O)c2ccccc2[C@@H](C(=O)NCCCN(C)C)[C@@H]1c1ccc(CO)cc1`: the z-score was 1.29 in [1]; 0.608 in [2]; 1.07 in assay [3]; 0.376 in assay [4]; 0.0552 in assay [5]; 3.31 in [6]. In addition, the z-score is 0.629 (inactive) in assay [7]; 0.262 in assay [8]; 0.325 in [9]; 0.997 (inactive) in [10]; 0.619 in [11]; -1.37 (inactive) in assay [12]. Also, the z-score in assay [13] was 1.22 (inactive); in [15] it was 0.292 (inactive); in assay [16], -0.942 (inactive); in assay [17] it was 0.65 (inactive); in assay [18] it was 1.37 (inactive); in assay [19] it was 1.09. Besides, the composite z-score is 0.0824 (inactive) in assay [14] and -0.0426 in assay [20].

As for `CCOC(=O)C1=CCC(c2cc3ccccc3[nH]2)N(S(=O)(=O)c2ccccc2[N+](=O)[O-])C1` (stereo not given), the z-score in [1] was 0.0857; in assay [2], -0.913; in assay [3] it was 0.527; in assay [4], 0.277; in assay [5] it was -0.467; in assay [6], 1.17. Further, the z-score in assay [7] is -0.433 (inactive); in [8], -0.366; in assay [9], -1.61; in [10], -0.869 (inactive); in [11], -0.0211; in [12] it was 1.08 (inactive). In addition, the z-score in [13] was -1.08 (inactive); in assay [15], 0.546 (inactive); in assay [16] it was -0.16 (inactive); in [17], -0.591 (inactive); in [18], 0.158 (inactive); in [19], -1.62. Moreover, the composite z-score is -0.242 (inactive) in assay [14] and -0.014 in [20].

As to `CC[C@H](C)C(=O)O[C@H]1CC[C@]2(C)C3=C(CCC2C1(C)C)[C@]1(C)CC[C@H]([C@H](C)CCCC(C)C)[C@@]1(C)CC3` (stereo not given in full), the z-score in assay [1] was 1.18; in assay [2] it was 0.265; in assay [3], 0.469; in assay [4], 0.223; in [5], -1.06; in assay [6], 2.01. Also, the z-score is -0.959 (inactive) in [7]; -0.509 in assay [8]; 0.628 in [9]; 0.809 (inactive) in assay [10]; 1.06 in assay [11]; 0.31 (inactive) in assay [12]. Further, the z-score in assay [13] was 0.0978 (inactive); in assay [15], -0.283 (inactive); in assay [16], 0.295 (inactive); in [17], 2.06 (inactive); in assay [18], 1.47 (inactive); in assay [19] it was 1.09. Further, the composite z-score in assay [14] is 0.454 (inactive); in assay [20], -0.304.

As for `N#Cc1ccc(C(O)C2C=CC3C(=O)N(c4ccccc4)C(=O)C3N2Nc2ccc([N+](=O)[O-])cc2)cc1` (stereo not given), the z-score in assay [1] was -0.211; in assay [2], -1.46; in [3], 0.436; in assay [4] it was -0.0671; in [5] it was -0.333; in assay [6], -2.66. Also, the z-score is -1.78 (inactive) in [7]; 0.5 in assay [8]; -1.43 in [9]; -0.233 (inactive) in assay [10]; -0.298 in assay [11]; -0.0292 (inactive) in [12]. Also, the z-score in [13] is -0.291 (inactive); in assay [15] it was 1.01 (inactive); in assay [16] it was -0.114 (inactive); in assay [17], -1.15 (inactive); in assay [18], -0.224 (inactive); in assay [19], -0.783. In addition, the composite z-score was 0.154 (inactive) in [14] and -0.162 in assay [20].

In the case of `[N-]=[N+]=NCc1ccccc1C[C@]1(C(=O)N2CCOCC2)N=C(c2ccc(OCCCO)cc2)O[C@H]1c1ccccc1CN=[N+]=[N-]`, the z-score in [1] was 0.869; in [2], 0.577; in assay [3], 0.74; in assay [4], -1.47; in [5], -2.29; in [6], 1.24. Also, the z-score is 1.04 (inactive) in [7]; -1.18 in [8]; 0.233 in assay [9]; -0.768 (inactive) in assay [10]; 0.133 in [11]; 1.06 (inactive) in assay [12]. Further, the z-score in assay [13] was -0.481 (inactive); in assay [15], 0.948 (inactive); in assay [16], 2.39 (inactive); in assay [17] it was 1.67 (inactive); in assay [18], 0.93 (inactive); in assay [19], -1.11. Also, the composite z-score in [14] was 1.21 (inactive); in assay [20] it was 0.411.

Consider `CC(C)C(=C=CC[C@@H](O)c1ccc(OCCO)cc1)CCO`, for which the z-score was -0.45 in assay [1]; 0.721 in assay [2]; -0.164 in assay [3]; 0.626 in assay [4]; 0.991 in assay [5]; 0.871 in assay [6]. Further, the z-score was 0.437 (inactive) in assay [7]; -0.21 in assay [8]; -1.11 in assay [9]; 1.22 (inactive) in assay [10]; 1 in [11]; -3.28 (inactive) in [12]. In addition, the z-score in [13] was 1.21 (inactive); in assay [15], 0.13 (inactive); in assay [16], -1.17 (inactive); in assay [17], 1.61 (inactive); in [18] it was 1.52 (inactive); in [19], 1.52. Besides, the composite z-score was -2.88 (inactive) in [14] and -0.0645 in assay [20].

With `C[C@]1(C(=O)NCC(F)(F)F)c2ccccc2C(=O)N(Cc2ccc(OC(F)(F)F)cc2)[C@H]1c1ccc(CO)cc1`, the z-score in assay [1] is 0.377; in [2], 0.194; in assay [3] it was 0.334; in assay [4], 0.0863; in assay [5], -1.37; in assay [6] it was 0.756. Besides, the z-score was -0.235 (inactive) in assay [7]; 1.04 in assay [8]; 0.157 in assay [9]; 0.0382 (inactive) in assay [10]; 0.2 in [11]; -0.139 (inactive) in assay [12]. Moreover, the z-score in assay [13] was -0.296 (inactive); in assay [15] it was 1.48 (inactive); in [16], -0.353 (inactive); in [17], -0.414 (inactive); in assay [18], -1 (inactive); in assay [19], 0.14. For the same compound, the composite z-score in assay [14] is 0.182 (inactive); in [20], 0.212.
